Screening results as filed in PubChem.
The list is not random: actives were taken first. Their share in the collection is about 2.8%.
CF NFkB block: cystic fibrosis NF-kB activation inhibition; AID 588850; actives 0.86% (n = 360,000); KKLEB NF-kB-GFP reporter, PAF-induced, GFP fluorescence overnight; inhibition, % at 5 µM;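 active means at least 50% inhibition at 5 µM, scaled per plate between neutral and stimulator controls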;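 further: PAF is a Pseudomonas aeruginosa culture filtrate used as stimulus; plate controls were PAF-stimulated DMSO wells for no effect and unstimulated DMSO wells for full effect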
TRPM1 prom inh: reduces MITF-dependent TRPM1 promoter luciferase signal | AID 488899 | inhibition, % at 12.5 µM | SK-MEL-5 TRPM1 promoter luciferase, 24 h | actives 0.83% (n = 330,000);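 active means mean inhibition across replicates of 60% or more, whatever share of single replicates reaches that level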
Shn3 3UTR inh: reduces Shn3 3'UTR luciferase signal in osteoblasts; Clone20 osteoblast Shn3 3'UTR firefly luciferase, 24 h; inhibition, % at 12.5 µM; actives 0.52% (n = 360,000);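 active means mean inhibition of at least 75% with every replicate also reaching 75%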;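 further: 0% = median of neutral control wells and 100% = pilot-screen positive control compound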
HIF-2a inh: inhibitors of HIF-2a; AID 624352; inhibition, % at 18.8 µM; 786-0 RCC cells HIF-2a reporter, luciferase luminescence, overnight; actives 0.72% (n = 360,000);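 active means inhibition of the luminescence signal of 40% or more relative to plate controls, in a single-dose primary screen at 18.75 µM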
Peg3 promoter: Peg3 promoter activity inhibition | HeLa PEG-Prom luciferase reporter, luminescence, overnight | actives 1.7% (n = 360,000) | inhibition, % at 20 µM;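 active means inhibition of at least 50% at 20 µM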
KKLEB tox: reduces viability of KKLEB cystic fibrosis airway cells | activity change (cytotoxicity), % at 5 µM | actives 0.36% (n = 360,000) | KKLEB CF airway cells viability, ATPlite luminescence, overnight; active compounds read low; cells stimulated with P. aeruginosa culture filtrate;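 active means corrected activity change at or below -50% at 5 µM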
* = called active by the depositor.

What do the screens show for `CCOC(=O)C1CCCN(C(=O)COc2ccc(S(=O)(=O)N(CC)c3ccccc3)cc2)C1` (stereo not drawn)?
CF NFkB block: -18.8; TRPM1 prom inh: -11.6; Shn3 3UTR inh: 10.7; HIF-2a inh: 17.6; Peg3 promoter: -2.1; KKLEB tox: 17.7

What do the screens show for `Cc1ccc(-c2cc(C(=O)N/N=C/c3c(C)nn(C)c3C)c3ccccc3n2)c(C)c1`?
CF NFkB block: 6.1; TRPM1 prom inh: 24.8; Shn3 3UTR inh: 1.3; HIF-2a inh: 19.8; Peg3 promoter: 13.7; KKLEB tox: -0.2

How did O=C(Nc1ccc(Oc2c(F)c(F)c(F)c(F)c2F)cc1)OC1CCN2Cc3ccccc3N=C12 (stereo not drawn) do in these assays?
CF NFkB block: -18.8; TRPM1 prom inh: 62.4*; Shn3 3UTR inh: 50.3; HIF-2a inh: 22.2; Peg3 promoter: 108.7*; KKLEB tox: 3.5

How did O=C(c1ccc(F)cc1)N1CCC(C(=O)N2CCN(c3ncccn3)CC2)CC1 do in these assays?
CF NFkB block: 14.7; TRPM1 prom inh: -6.5; Shn3 3UTR inh: 0.8; HIF-2a inh: 4.3; Peg3 promoter: 1.2; KKLEB tox: 24.3

Results for COc1ccc(-n2cc(-c3ccccc3)c3c(NCCCN4CCOCC4)ncnc32)cc1 ?
CF NFkB block: 4.2; TRPM1 prom inh: 4.3; Shn3 3UTR inh: 16.6; HIF-2a inh: 24.1; Peg3 promoter: 24.7; KKLEB tox: -8.2

Results for Cc1ccc2cc(C)c3nnc(SCC(=O)Nc4nc5c(s4)CCCC5)n3c2c1C ?
CF NFkB block: 1.7; TRPM1 prom inh: -8.9; Shn3 3UTR inh: 5.3; HIF-2a inh: -14.2; Peg3 promoter: 2.5; KKLEB tox: -12.4

How did CC(CC(=O)Nc1nnc(CC(C)(C)C)s1)c1ccccc1 (stereo not drawn) do in these assays?
CF NFkB block: 3.2; TRPM1 prom inh: -3.4; Shn3 3UTR inh: 7.4; HIF-2a inh: -16.1; Peg3 promoter: 2.8; KKLEB tox: 5.0

Results for CSc1nnc(NC(=O)c2ccc(S(=O)(=O)N3CCOCC3)cc2)s1 ?
CF NFkB block: -15.6; TRPM1 prom inh: -23.7; Shn3 3UTR inh: -59.6; HIF-2a inh: -96.3; Peg3 promoter: -84.5; KKLEB tox: 4.2

How did Cc1cccc(N/C(N)=N/c2nc(C(F)(F)F)cc(=O)[nH]2)c1C do in these assays?
CF NFkB block: -3.3; TRPM1 prom inh: -8.3; Shn3 3UTR inh: 17.4; HIF-2a inh: 17.4; Peg3 promoter: 19.6; KKLEB tox: -4.8

Results for FC(F)(F)c1nnc2c(Sc3ccccn3)nc3ccccc3n12 ?
CF NFkB block: 47.1; TRPM1 prom inh: 46.3; Shn3 3UTR inh: -41.9; HIF-2a inh: -45.2; Peg3 promoter: 23.9; KKLEB tox: -9.8

What do the screens show for `O=C(O)CCC(=O)N1CCN(S(=O)(=O)c2ccc3ccccc3c2)CC1`?
CF NFkB block: -3.4; TRPM1 prom inh: -5.1; Shn3 3UTR inh: -4.2; HIF-2a inh: 6.8; Peg3 promoter: 12.8; KKLEB tox: 2.6

How did CCN(CC)C(=S)Sc1c(-c2ccccc2)c2cc(Cl)ccc2[nH]c1=O do in these assays?
CF NFkB block: -2.9; TRPM1 prom inh: -2.0; Shn3 3UTR inh: 87.0*; HIF-2a inh: 19.4; Peg3 promoter: 42.9; KKLEB tox: -1.0

Results for COc1ccc(N/N=C(\C#N)C(=N)SCc2ccccc2)cc1 ?
CF NFkB block: 78.5*; TRPM1 prom inh: 25.9; Shn3 3UTR inh: -37.4; HIF-2a inh: 9.8; Peg3 promoter: 41.5; KKLEB tox: -13.7

What do the screens show for `CON(C)C(=O)CC1(CN(Cc2ccccc2)C(=O)OC(C)(C)C)CCCCC1`?
CF NFkB block: 10.3; TRPM1 prom inh: 21.1; Shn3 3UTR inh: 20.3; HIF-2a inh: 7.1; Peg3 promoter: 10.5; KKLEB tox: -4.7

How did COCC(=O)Oc1cc(-c2ccc(C)cc2C)c(OC(=O)COC)c(-c2ccc(C)cc2C)c1 do in these assays?
CF NFkB block: 49.9; Shn3 3UTR inh: 25.2; HIF-2a inh: -126.9; Peg3 promoter: -113.4; KKLEB tox: -13.7

What do the screens show for `N/C(=N\N=C/c1ccc(Br)cc1)N/N=C\c1ccc(Br)cc1`?
CF NFkB block: -38.3; TRPM1 prom inh: -5.1; Shn3 3UTR inh: 11.2; HIF-2a inh: -17.1; Peg3 promoter: 101.5*; KKLEB tox: -1.9

How did COc1cccc(CNC(=O)C2CCN(c3cnccn3)CC2)c1 do in these assays?
CF NFkB block: -18.5; TRPM1 prom inh: -0.7; Shn3 3UTR inh: 13.7; HIF-2a inh: 13.5; Peg3 promoter: -4.2; KKLEB tox: 12.4

How did CCOC(=O)[C@]12CCCC=C1N(Cc1ccco1)C(=O)[C@H](CC(=O)NCCC(C)C)C2 do in these assays?
HIF-2a inh: 7.5

What do the screens show for `O=C(O)CCc1nnc(SCC(=O)Nc2cccc(C(F)(F)F)c2)[nH]c1=O`?
CF NFkB block: 14.4; TRPM1 prom inh: -6.1; Shn3 3UTR inh: 9.0; HIF-2a inh: 19.1; Peg3 promoter: -13.1; KKLEB tox: 1.9

What do the screens show for `COc1cc2cc3c(N)c(C(=O)Nc4sc(C)c(C)c4C#N)sc3nc2cc1OC`?
CF NFkB block: 89.4*; TRPM1 prom inh: 1.6; Shn3 3UTR inh: 45.5; HIF-2a inh: -5.5; Peg3 promoter: 25.2; KKLEB tox: -99.5*

Results for CC[C@]1(C(=O)OC)[C@H]2C(=O)N(C)C(=O)[C@H]2[C@H]2CN(C)C(=NC3CCCCC3)N21 ?
CF NFkB block: 2.5; TRPM1 prom inh: 9.7; Shn3 3UTR inh: 7.4; HIF-2a inh: 6.6; Peg3 promoter: -3.1; KKLEB tox: -0.6

How did O=C(c1ccc2c(c1)OCCO2)C1CCN(S(=O)(=O)c2ccc(F)cc2)CC1 do in these assays?
CF NFkB block: 10.2; TRPM1 prom inh: 1.7; Shn3 3UTR inh: 28.3; HIF-2a inh: 19.1; Peg3 promoter: 55.0*; KKLEB tox: -2.4

What do the screens show for `CC1=NNC(=O)/C1=C\c1cn(-c2ccccc2)nc1-c1ccccc1`?
CF NFkB block: 93.5*; TRPM1 prom inh: 94.5*; Shn3 3UTR inh: 97.3*; HIF-2a inh: 95.4*; Peg3 promoter: 104.4*; KKLEB tox: -42.5

Results for CCN(CC)CCNC(=O)c1ccc(NC(=O)c2cn(-c3ccccc3)nc2-c2cccs2)cc1 ?
CF NFkB block: -14.3; TRPM1 prom inh: 76.4*; Shn3 3UTR inh: -17.1; HIF-2a inh: -77.9; Peg3 promoter: 106.4*; KKLEB tox: -12.9

Results for O=C(Nc1nc2c(F)cc(F)cc2s1)c1ccccn1 ?
CF NFkB block: -28.4; TRPM1 prom inh: 65.1*; Shn3 3UTR inh: 87.6*; HIF-2a inh: -143.5; Peg3 promoter: 75.3*; KKLEB tox: -20.8

What do the screens show for `CCCCCC1CC1C(=O)N/N=C/c1ccc(N(C)C)cc1` (stereo not drawn)?
CF NFkB block: 0.8; TRPM1 prom inh: -2.9; Shn3 3UTR inh: 89.1*; HIF-2a inh: -7.3; Peg3 promoter: -21.2; KKLEB tox: -33.3

Results for COc1ccc(-c2cn[nH]c2N)c(OC)c1 ?
CF NFkB block: 63.5*; TRPM1 prom inh: 1.5; Shn3 3UTR inh: 12.9; HIF-2a inh: 8.7; Peg3 promoter: 10.5; KKLEB tox: -19.7
